For test [1], the target named is Calcium and integrin-binding protein 1 (Homo sapiens) (UniProt Q99828). The test can be described thus: Primary qHTS for Identification of Calcium Integrin Binding Protein 1 (CIB1) Competitor (AID 1508620).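 Note: GST tagged CIB1 binding a fluorescein labelled alphaIIb integrin peptide tracer; top concentration of the series differs between compounds.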 The essentials: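 CIB1-GST (1 uM final) and compound incubated 15 min at room temperature before adding FITC-alphaIIb peptide tracer (100 nM final). Competition for binding read by fluorescence polarization (ex 480, em 540) after another 15 min at room temperature.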

A short description of test [2]: Primary qHTS for inhibitors of nuclear receptor binding SET domain protein 2 (NSD2) in an isogenic RCH-ACV NSD2 p.E1099K mutant (9B) (AID 1645876). Note: nearly all actives have a fitted effect of over 70% in size. Note: potency is the fitted concentration of half-maximal effect.

From PubChem BioAssay (NCATS) come the findings set out here.

Results filed as inconclusive are left out. A number with no mark means an inactive call. Calls of active or inactive are those of the source. Calls come from the whole dose curve; as a rule, active = well fitted inhibition curve with a large enough effect; inconclusive = small, poorly fitted or top-dose-only effect; inactive = flat fitted curve, though single readings scatter.
% is set by controls: 0 for no effect and ±100 for the full control effect.

Calcium and integrin-binding protein 1 (Homo sapiens), sequence (Q99828 whole entry, looked up): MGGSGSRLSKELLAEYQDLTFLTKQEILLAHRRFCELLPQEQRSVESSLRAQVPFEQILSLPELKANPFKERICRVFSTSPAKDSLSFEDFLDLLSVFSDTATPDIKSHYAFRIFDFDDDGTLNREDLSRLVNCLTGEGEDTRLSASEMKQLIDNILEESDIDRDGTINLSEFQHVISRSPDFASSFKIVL

For `O=C(O[C@H]1[C@@H]2C=CO[C@@H](O[C@@H]3O[C@H](CO)[C@@H](O)[C@H](O)[C@H]3O)[C@@H]2[C@@]2(CO)O[C@@H]12)c1ccccc1`, the Potency result in test [1] and in test [2] was “inactive” throughout.

As to `COc1ccc(/C=C/C(=O)O[C@@H]2[C@@H](O)[C@H](C)O[C@@H](O[C@H]3[C@@H]4C=CO[C@@H](O[C@H]5O[C@@H](CO)[C@H](O)[C@@H](O)[C@@H]5O)[C@@H]4[C@@]4(CO)O[C@@H]34)[C@@H]2OC(C)=O)cc1`, the Potency entry in test [1] and in test [2] was “inactive” each time.

In the case of `COc1cc(/C=C/C(=O)OC[C@H]2O[C@@](CO)(O[C@H]3O[C@H](CO)[C@@H](O)[C@H](O)[C@H]3O)[C@@H](OC(=O)/C=C/c3ccc(O)c(OC)c3)[C@@H]2O)ccc1O`, the Potency entry in test [1] and in test [2] was “inactive” each time.

On to `C=CCC1=C[C@]2(OC)[C@H](C)[C@@H](c3ccc(O)c(OC)c3)O[C@]2(OC)CC1=O`, for which the Potency entry in test [1] and in test [2] was “inactive” each time.

Consider `CC12CCC(C(OC3OC(COC4OCC(O)(CO)C4O)C(O)C(O)C3O)C1)C(C)(C)O2` (stereo not given), for which the Potency result in test [1] and in test [2] was “inactive” each time.

Take `C=C(CCC1=C(C)[C@H]2[C@H](CC3[C@@H]4CC=C5C[C@@H](O)C[C@@H](O)[C@]5(C)C4[C@H](O)C[C@@]32C)O1)CO[C@@H]1O[C@H](CO)[C@@H](O)[C@H](O)[C@H]1O` (stereo not given in full): in test [1], the Potency entry is “inactive”. Also, the Potency in test [2] was 483 nM (active).

In the case of `CC1OC(OC2C(C)OC(OC3C(OC(=O)C45CCC(C)(C)CC4C4=CCC6C7(C)CCC(OC8OC(C(=O)O)C(O)C(O)C8OC8OC(CO)C(O)C(OC9OC(C)C(O)C(O)C9O)C8O)C(C)(CO)C7CCC6(C)C4(C)CC5)OC(CO)C(O)C3O)C(O)C2O)C(O)C(O)C1O` (stereo not given), the activity change, negative = inhibition in test [1] was -1.29% [at 12.4 µM]. The activity change, negative = viability loss in test [2] is 2.43% [at 9.23 µM].

As for `COC(=O)/C=C/C12COC(C)(C)C1C(O)C(OC(C)=O)C1(C)C2CCC2(C)C(c3ccoc3)OC(=O)C3OC321` (stereo not given), the Potency entry in test [1] and in test [2] was “inactive” each time.

On to `C=C1C(=O)OC2C1CCC(=C)C1CC(OC(C)=O)C(=C)C12` (stereo not given), for which, in test [1], the Potency entry is “inactive”. Further, in test [2], the Potency was 10300 nM (active).

Take `C=C(C(=O)O)C1CCC2(C)CCCC(C)(O)C2C1` (stereo not given): the Potency result in test [1] and in test [2] was “inactive” throughout.

As to `CC(C)(C)c1ccc(S(=O)(=O)Nc2ccc(Cl)cc2C(=O)c2cc[n+]([O-])cc2)cc1`, the Potency result in test [1] and in test [2] was “inactive” in each case.

Regarding `CC1(C)CC[C@]2(C(=O)O[C@@H]3O[C@H](CO[C@@H]4O[C@H](CO)[C@@H](O)[C@H](O)[C@H]4O[C@@H]4O[C@H](CO)[C@H](O)[C@H](O)[C@H]4O)[C@@H](O)[C@H](O[C@@H]4O[C@H](CO)[C@@H](O)[C@H](O)[C@H]4O)[C@H]3O)CC[C@]3(C)C(=CCC4[C@@]5(C)CC[C@H](O[C@@H]6OC[C@@H](O)[C@H](O)[C@H]6O)[C@@](C)(C(=O)O)C5CC[C@]43C)[C@@H]2C1` (stereo not given in full), the activity change, negative = inhibition in test [1] was 0.475% [at 12.4 µM]. For the same molecule, the activity change, negative = viability loss in test [2] is -8.77% [at 9.23 µM].

In the case of `CC(=O)OC1C(O)C2C(C)C3=CC(=O)OC3(O)CC2C2(C)CCCC(C)(CO)C12` (stereo not given), the Potency entry in test [1] and in test [2] was “inactive” throughout.

Consider `COc1cccc(Nc2ncnn3ccc(CN4CC[C@@H](N)[C@H](O)C4)c23)c1`, for which the Potency result in test [1] was “inactive”. Also, the Potency in test [2] is 4680 nM (active).

Consider `COC(=O)C(C)C1CCC2(C)C(=O)C=CC(C)(O)C2C1O` (stereo not given), for which the Potency entry in test [1] and in test [2] was “inactive” in each case.

On to `COc1ccc(/C=C/C(=O)O[C@H]2[C@H](O[C@H]3[C@@H]4C=CO[C@@H](O[C@@H]5O[C@H](CO)[C@@H](O)[C@H](O)[C@H]5O)[C@@H]4[C@@]4(CO)O[C@@H]34)O[C@@H](C)[C@H](O)[C@H]2OC(C)=O)cc1`, for which the Potency entry in test [1] and in test [2] was “inactive” throughout.

On to `COc1cc(C(=O)OC[C@@]2(O)CO[C@@H](O[C@H]3[C@H](Oc4ccc(C(=O)O)cc4OC)O[C@H](CO)[C@@H](O)[C@@H]3O)[C@@H]2O)ccc1O`, for which the Potency result in test [1] and in test [2] was “inactive” throughout.

As for `COc1cc(O)c2c(c1)C1=C[C@H](O)[C@@H](O)C[C@]1(C)OC2=O`, the Potency result in test [1] and in test [2] was “inactive” each time.

With `COc1cccc2cc3c(c(O[C@@H]4O[C@H](CO[C@@H]5O[C@H](CO)[C@@H](O)[C@H](O)[C@H]5O)[C@@H](O)[C@H](O)[C@H]4O)c12)C(C)OC3=O` (stereo not given in full), the Potency entry in test [1] and in test [2] was “inactive” throughout.

`CC12CCC(=O)C=C1C(O)CC1C2C(O)CC2(C)C1CC[C@]2(O)C(=O)CO` (stereo not given in full): in test [1], the Potency entry was “inactive”. In test [2], the outcome is “inactive [at 9.23 µM]”.

Regarding `C=C1C(=O)O[C@@H]2/C=C(\C)C(=O)/C=C/[C@](C)(O)C[C@@H](OC(=O)C(C)C)[C@@H]12`, the Potency result in test [1] is “inactive”. The Potency in test [2] is 401 nM (active).

Take `FC(F)(F)c1cc(-c2ncn(/C=C\c3nnco3)n2)cc(C(F)(F)F)c1`: the Potency entry in test [1] is “inactive”. Besides, the Potency in test [2] was 2300 nM (active).

As for `CC[C@]1(O)CC2CN(CCc3c([nH]c4ccccc34)[C@@](C(=O)OC)(c3cc4c(cc3OC)N(C=O)[C@H]3[C@@](O)(C(=O)OC)[C@H](OC(C)=O)[C@]5(CC)C=CCN6CC[C@]43[C@@H]65)C2)C1` (stereo not given in full), the Potency result in test [1] is “inactive”. In addition, in test [2], the Potency is 6.4 nM (active).

As for `C[C@@H]1CC[C@]2(C(=O)O[C@@H]3O[C@H](CO)[C@@H](O)[C@H](O)[C@H]3O)CC[C@]3(C)C(=CCC4[C@@]5(C)C[C@@H](O)[C@H](O)[C@](C)(C(=O)O)C5CC[C@]43C)[C@@H]2[C@]1(C)O` (stereo not given in full), the Potency entry in test [1] and in test [2] was “inactive” each time.

For the molecule `N[C@@]1(C(=O)O)CC[C@H]2[C@H](C(=O)O)[C@H]21`, the Potency entry in test [1] and in test [2] was “inactive” each time.
